# Source: PubChem
# A selection: hits, their analogues and other compounds. The true share with any hit is near 1.8%.
# Neddylation inh – inhibitors of cullin neddylation, primary screen, biochemical, TR-FRET, uHTS, NAE and Ubc12; inhibition, % at 25 µM; NEDD8-conjugating enzyme Ubc12 (Homo sapiens) + NEDD8-activating enzyme E1 regulatory …; hit rate 0.58% among 360,000; in the data active = inhibition above about 36%
# Target sequence (P61081 whole entry, looked up): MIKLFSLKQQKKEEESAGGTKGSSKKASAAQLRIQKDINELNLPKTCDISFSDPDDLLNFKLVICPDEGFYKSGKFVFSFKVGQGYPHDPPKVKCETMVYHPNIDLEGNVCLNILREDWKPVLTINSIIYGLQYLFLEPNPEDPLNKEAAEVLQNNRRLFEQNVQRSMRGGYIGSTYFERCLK
# Target sequence (Q13564 whole entry, looked up): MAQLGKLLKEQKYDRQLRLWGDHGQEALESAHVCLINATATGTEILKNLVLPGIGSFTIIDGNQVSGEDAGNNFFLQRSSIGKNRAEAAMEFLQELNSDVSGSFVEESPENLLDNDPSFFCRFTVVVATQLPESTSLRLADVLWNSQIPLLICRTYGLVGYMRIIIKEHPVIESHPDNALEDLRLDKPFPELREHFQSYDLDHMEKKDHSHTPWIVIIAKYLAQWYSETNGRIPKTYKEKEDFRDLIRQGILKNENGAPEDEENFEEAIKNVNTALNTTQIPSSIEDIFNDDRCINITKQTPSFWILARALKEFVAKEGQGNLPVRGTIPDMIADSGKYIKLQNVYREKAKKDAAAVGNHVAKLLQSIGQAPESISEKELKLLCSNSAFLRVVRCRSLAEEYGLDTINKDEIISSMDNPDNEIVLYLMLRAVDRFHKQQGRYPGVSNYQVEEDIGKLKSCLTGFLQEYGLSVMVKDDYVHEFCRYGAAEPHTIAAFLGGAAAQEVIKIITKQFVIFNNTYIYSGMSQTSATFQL
# GRK2 inh – compounds blocking aptamer binding on GRK2 – biochemical, human GRK2, bead flow cytometry, HTS, primary screen | inhibition of aptamer binding, % at 10 µM | AID 488847, 2010 | Beta-adrenergic receptor kinase 1 (Homo sapiens), P25098 | FAM-aptamer displacement from GRK2 | hit rate 0.59% among 330,000;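 active = inhibition of aptamer binding above 40%, roughly 3 SD of noise, on plates passing a quality check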;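 note: median bead fluorescence of bound FAM aptamer so fluorescent compounds give negative values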
# Cardio protect – cardioprotection against H2O2-induced cell death, primary screen, uHTS, H9c2 cells, ATPLite luminescence; protection from H2O2 cell death, % at 20 µM; AID 588492, 2011; hit rate 0.63% among 360,000; H9c2 cardiomyocytes, H2O2 injury protection, 2 h;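 active = compounds giving at least 50% protection of heart cells from peroxide-induced death in the single-dose screen, raw or plate-pattern-corrected value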
# HDAC3 inh – HDAC3 deacetylase inhibitors, primary screen, biochemical, fluorescence, cell-free homogeneous; recombinant HDAC3, fluorogenic peptide/trypsin coupled; AID 2718, 2010; inhibition, % at 8.3 µM; hit rate 0.15% among 320,000; Histone deacetylase 3 (Homo sapiens), O15379; in the data active = inhibition above about 26%, passing the limit was not always enough
# Hits are given with their value; i = inactive; ? = inconclusive; nt = no result shown.
SMILES,Neddylation inh,GRK2 inh,Cardio protect,HDAC3 inh
Cc1ccc(S(=O)(=O)n2ccc(OC(=O)c3cccs3)n2)cc1,i,i,i,90
Oc1cccc(/C=N/NC(=S)NCCN2CCOCC2)c1O,i,i,49,i
CCCCSc1nc(C)cc(SCC(=O)N/N=C/c2cccc(OC)c2O)n1,i,i,52,i
CCOCCCNC(=O)/C(C#N)=C/c1cc(Br)c(O)c(Br)c1,i,nt,i,nt
CC(C)C(NC(=O)c1ccc(F)cc1)C(=O)N1CCN(C(=O)c2ccco2)CC1 (stereo not drawn),i,i,i,i
COc1ccc(N=Nc2nc3ccc(Br)cc3n2C)cc1,i,i,i,i
Cc1ccc(-n2cc(CNCCc3ncc(C)[nH]3)c(-c3ccc(F)cc3)n2)cc1,i,i,i,i
CCCCn1c(N)c(NCCC(C)C)c(=O)[nH]c1=O,i,i,i,i
Cc1ccc(S(=O)(=O)N2CCCN(C)c3nc4ccccc4nc32)cc1,i,i,i,i
CC1(NC(=O)CC[N+](C)(C)CCO)CS(=O)(=O)CC1S(=O)(=O)[O-] (stereo not drawn),nt,47,nt,i
COc1ccc2oc(=O)c(C(=O)NCc3ccc4c(c3)OCO4)cc2c1,i,i,i,i
C=CCn1c(SCC(=O)Nc2nncs2)nnc1-c1ccco1,i,i,i,i
N#CC1=C2SCN(c3ccccc3)CN2C(=O)CC1c1c(Cl)cccc1Cl (stereo not drawn),i,i,i,60.7
COc1ccc2nc(Nc3nc(CSc4nc5ccccc5[nH]4)cc(=O)[nH]3)nc(C)c2c1,i,i,70,i
O=c1[nH]c2cc([N+](=O)[O-])ccc2c2ccccc12,i,nt,65,nt
Cc1onc(-c2c(Cl)cccc2Cl)c1C(=O)NCCc1ccncc1,i,i,i,i
O=c1c2cccc3c2c(nn1CN1CCOCC1)-c1ccccc1-3,i,i,75,i
CC1(C)Cc2c(c(-c3ccco3)nc3sc4c(NCCCO)ncnc4c23)CO1,nt,i,i,i
CC(=O)c1ccc(-c2ccc(C(=O)N3CCC(C(N)=O)CC3)o2)cc1,68.6,i,i,i
COc1ccc2occ(C(=O)c3coc4ccc(O)c(CN(C)C)c34)c2c1,i,i,60.7,i
Cc1ccc(NC(=O)CCCc2nc3ccccc3c(=O)[nH]2)c(Cl)c1,i,i,63,i
COc1cc(OC)c(C2CC(=O)N3CN(C)CSC3=C2C#N)cc1OC (stereo not drawn),i,i,i,30.5
Cc1ccc(N(CCC#N)C(=O)CSc2nc3ccccc3c(=O)[nH]2)cc1,i,i,80,i
O=C(O)c1ccccc1NS(=O)(=O)c1cccc(-n2sc3ccccc3c2=O)c1,i,i,64.0,53.6
O=C(COC(=O)c1ccc([N+](=O)[O-])o1)Nc1cccc(S(=O)(=O)N2CCCCC2)c1,i,i,53,i
SMILES,Neddylation inh,GRK2 inh,Cardio protect,HDAC3 inh
COc1cc(C(=S)N2CCN(c3ccccc3Cl)CC2)cc(O)c1O,i,i,85,i
NCC1CC2c3ccccc3C1c1ccccc12 (stereo not drawn),i,i,i,i
CC1(C(=O)NS(=O)(=O)c2ccc(Cl)s2)CCN1C(=O)Cc1ccc(-c2ccccc2)cc1 (stereo not drawn),i,nt,i,nt
CCCCc1c(O)nc(SCC(=O)c2ccccc2)[nH]c1=O,i,i,i,46
CCOC(=O)[C@]12CCC=C1N(Cc1cccc3ccccc13)C(=O)[C@H](CC(=O)N1CCOCC1)C2,i,nt,nt,nt
COc1cc(/C=C/c2ccc3cccc(O)c3n2)cc(OC)c1OC,i,i,i,i
CC(C)(C)C(=O)Oc1cc(N)n(S(=O)(=O)c2ccc(F)cc2)n1,i,i,i,?
Cc1cccc(-n2c(SCc3cc(=O)n4ccsc4n3)nc3ccccc3c2=O)c1,i,i,67,i
Cn1c(=O)c2c(nc(CN3CCN(C(=O)c4ccco4)CC3)n2CCCc2ccccc2)n(C)c1=O,i,i,52,nt
Cc1cc(C[n+]2ccccc2)c2nsnc2c1,45.3,i,i,i
CC(C)C[C@H]1CNC(=S)N1CC1CCN(CCCC2CCCCC2)CC1,i,nt,i,nt
CCCCN(C)C(=O)C1CCC(CNS(=O)(=O)c2ccc3c(c2)CC(C)N3C(=O)C2CC2)CC1 (stereo not drawn),i,i,i,i
CC(=Nc1ccc(C)cc1C)c1sc2ccccc2c1O,44,i,i,i
CCCCCNC(=O)C(c1ccc(-c2ccccc2)cc1)n1c(=O)c(-c2ccccc2)nc2ccccc21 (stereo not drawn),i,nt,nt,nt
Cc1ccc(NS(=O)(=O)c2ccc(C)c(C(=O)Nc3ccc(S(=O)(=O)Nc4onc(C)c4C)cc3)c2)cc1,i,nt,i,nt
CCN1CCN(S(=O)(=O)c2ccc3c4c(cccc24)C(=O)N3CC)CC1,58,i,i,i
CC1(C(=O)N/N=C/c2ccc3c(c2)OCO3)CC1(Br)Br (stereo not drawn),i,i,i,i
CC(=O)C(C(C)=O)C(c1ccccc1)c1nc2ccccc2[nH]c1=O (stereo not drawn),i,i,i,i
COc1ccc(C(=O)COC(=O)Cc2n[nH]c(=O)c3ccccc23)c(OC)c1,i,i,62,i
CN1c2ccccc2Oc2c(c(=O)n(C)c(=O)n2C)C1c1cccc([N+](=O)[O-])c1 (stereo not drawn),i,i,i,i
CC(=O)Nc1ccc(C(C#N)c2ccccc2)cc1 (stereo not drawn),i,i,i,i
COc1ccc(S(=O)(=O)NCc2ccc(C(=O)NCc3cccnc3)cc2)cc1,nt,i,nt,i
CCOC(=O)C[C@@H]1OC[C@H](C)N1S(=O)(=O)c1ccc(C)cc1,i,nt,nt,nt
S=C1NC2=C(CCCC2=C2SCCS2)C(c2ccccc2)N1 (stereo not drawn),i,i,i,95
C(=N\Nc1nc2ccccc2[nH]1)/c1ccccn1,i,nt,i,nt
SMILES,Neddylation inh,GRK2 inh,Cardio protect,HDAC3 inh
CCc1nnc(NC(=O)C(NC(=O)c2ccccc2Cl)C(C)C)s1 (stereo not drawn),i,i,i,i
CCOC(=O)c1cc(-c2ccccc2)nc2ccc(C)cc12,40.5,i,i,i
C=CCNc1nc(-c2ccccn2)nnc1-c1ccccc1,i,i,73,i
O=C(NCC(=O)N1CCN(S(=O)(=O)c2ccc3c(c2)OCCO3)CC1)c1ccccc1F,i,i,i,i
Cc1ccc(S(=O)(=O)Nc2ccccc2C=NNC(=O)c2ccncc2)cc1,i,nt,i,nt
CC(C)c1ccc(NC(=O)N2CCCC2C(=O)Nc2ccc(-n3cnnn3)cc2)cc1 (stereo not drawn),i,i,i,i
CCOC(=O)CC1CCCCN1C(=O)c1cc(COc2cccc3cnccc23)on1 (stereo not drawn),56,i,i,i
CCCNC(=O)C1(C)CCN(Cc2cc(-c3ccccc3)on2)C1 (stereo not drawn),i,nt,i,nt
NC(=O)c1c(NC(=O)C2CC=CCC2C(=O)O)sc2c1CCCCC2 (stereo not drawn),i,48,i,i
COc1c2c(cc3oc(C)cc(=O)c13)OC(C(C)(C)OC1OC(CO)C(O)C(O)C1O)C2 (stereo not drawn),i,i,i,i
O=C(COC(=O)c1cccnc1Cl)NC(=O)c1ccc(OC(F)F)cc1,i,i,i,i
O=C(c1ccco1)N1N=C(c2cccs2)CC1c1ccccc1O (stereo not drawn),54.4,i,i,i
